Hits are enriched below; roughly 1.5% of the tested compounds scored in any of these assays.
RAD52 anneal inh = RAD52 (human) annealing inhibition | P43351 | recombinant RAD52 DNA annealing, FRET fluorescence | inhibition, % at 18.7 µM | actives 0.46% (n = 360,000);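 active = every replicate showing at least 50% inhibition; inconclusive = mean inhibition at least 50% but not in every replicate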
Target sequence (P43351 whole entry, looked up): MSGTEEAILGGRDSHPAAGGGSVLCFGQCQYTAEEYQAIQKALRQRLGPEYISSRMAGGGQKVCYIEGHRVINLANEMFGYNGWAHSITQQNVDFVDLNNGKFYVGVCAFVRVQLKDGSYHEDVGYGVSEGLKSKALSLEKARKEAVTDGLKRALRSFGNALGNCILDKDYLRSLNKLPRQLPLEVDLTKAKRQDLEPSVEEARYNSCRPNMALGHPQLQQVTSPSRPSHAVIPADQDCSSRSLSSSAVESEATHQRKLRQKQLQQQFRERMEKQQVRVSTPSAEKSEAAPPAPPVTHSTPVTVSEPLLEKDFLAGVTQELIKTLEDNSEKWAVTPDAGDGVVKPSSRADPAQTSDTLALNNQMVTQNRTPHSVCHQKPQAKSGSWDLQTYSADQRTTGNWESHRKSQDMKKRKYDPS
Glyco luc inh = N-linked glycosylation inhibition | D54 ERlucT glycosylation luciferase reporter, 24 h; percent of 100 nM tunicamycin response | reporter increase, % at 12.5 µM | actives 0.23% (n = 360,000) | AID 588692;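 active = mean luciferase reporter signal, scaled so untreated is 0 and the glycosylation-blocking control 100, at or above a set limit in every replicate; inconclusive = mean reaches the limit but not every replicate does; inactive = mean below the limit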;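 note: luciferase carries N-glycosylation sites so blocking glycosylation raises the light; 0% = median of neutral control wells and 100% = median of 100 nM tunicamycin wells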
RAD54 inh = inhibitors of human RAD54 branch migration; inhibition, % at 10.4 µM; Q92698; RAD54 Holliday junction branch migration, FAM/BHQ fluorescence; actives 0.14% (n = 360,000);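 active = mean normalized replicate activity at least 40 and at least half of replicates scoring 40 or more; inconclusive = only one of the two criteria met; inactive = mean below 40 and under half of replicates reaching 40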;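 note: 0% = median of neutral control wells and 100% = median of positive control wells; inhibitors cause a drop in the FAM fluorescence signal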
DNA FID counter = counter-screen for HCV NS3 helicase inhibitors: DNA intercalator displacement; AID 1845; DNA fluorescent intercalator displacement, fluorescence; inhibition, % at 7.9 µM; actives 0.17% (n = 290,000); in the data active = inhibition above about 37%;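 note: 0% = vehicle and 100% = reference compound; higher means more ethidium bromide displaced from hairpin DNA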
CendR NRP1 mod = alters CendR peptide binding to human NRP-1. O14786. actives 0.85% (n = 360,000). inhibition, % at 25 µM. FAM-RPARPAR peptide binding to NRP-1, fluorescence polarization;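 active = inhibition or corrected inhibition above about 18%, plus a signal ratio from 0.5 to 1.5, limit read from the data, passing the limit was not always enough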
miR122 inh = miR-122 inhibition in Huh7 cells; Huh7 miR-122 Renilla luciferase sensor, 48 h; neutral wells = 0, positive control = 100; activation (reporter increase), % at 12.5 µM; actives 0.3% (n = 340,000); AID 602342;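 active = mean replicate activation score at least 90 and every replicate individually at or above 90; inconclusive = only one of the two criteria met; inactive = neither criterion met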;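 note: higher luciferase means less miR-122 activity so hits act as miR-122 inhibitors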
* = called active by the depositor; ? = inconclusive; . = not tested or not shown; [ ] = dose if it differs, or a comment.

SMILES	RAD52 anneal inh	Glyco luc inh	RAD54 inh	DNA FID counter	CendR NRP1 mod	miR122 inh
COc1ccc(NC(=O)Nc2ccc3c(c2)C(=O)N([C@@H](C)CO)C[C@H](C)[C@@H](CN(C)C)OCCCC[C@@H](C)O3)cc1	-9	.	1	.	.	5[16.7 µM]
CNC(=O)C[C@H]1CC[C@H]2[C@@H](COC[C@H](O)CN2S(=O)(=O)c2ccc(Oc3ccccc3)cc2)O1	15	.	-1	.	.	7[16.7 µM]
Cc1ccc(C)c(S(=O)(=O)Nc2ccc(C(=O)N3CCCCC3)cc2)c1	-11	1	-1	-35	-9	109*
CCCCOc1ccc(C(=O)N/C(=C/C=C/c2ccccc2)C(=O)NC)cc1	-21	2	.	-25	8	.
CO[C@@H]1CN(C)C(=O)c2cc(NC(=O)C3CC3)ccc2OC[C@H](C)N(Cc2cccnc2)C[C@@H]1C	-2	.	-13	.	.	-3[16.7 µM]
Cc1nc(NC(=O)c2cccnc2)ccc1Br	.	-1	-5	4	-5	-2
COc1cccc(NS(=O)(=O)c2ccc3c(c2)CCN3C(C)=O)c1	-7	1	1	-12	10	.
COc1ccccc1-c1nnc(SCC(=O)NC2CCS(=O)(=O)C2)n1N (configuration not stated)	-1	0	7	3	22*	1
C[C@@H]1CN([C@@H](C)CO)C(=O)c2cc(NC(=O)Cc3ccccc3)ccc2O[C@@H](C)CCCCO[C@@H]1CN(C)CC1CCCCC1	-9	.	-7	.	.	-12[16.7 µM]
Cc1ccc2cc(CN(CCCN(C)C)C(=S)NCc3ccccc3)c(=O)[nH]c2c1C	5	3	.	14	7	.
C[C@@H]1CCCCO[C@@H](CN(C)S(=O)(=O)c2cccs2)[C@@H](C)CN([C@H](C)CO)C(=O)c2cc(NS(=O)(=O)c3cn(C)cn3)ccc2O1	47	.	-5	.	.	57[16.7 µM]
Cc1ccccc1-c1noc(-c2ccccc2C(=O)N2CCCC2)n1	.	-3	-2	-25	20*	7
COc1cccc(-c2ccc([C@H]3[C@@H](CO)N4CCCCN(CC5CCOCC5)C[C@@H]34)cc2)c1	56*	.	-1	.	.	21[16.7 µM]
CC(C)NC(=O)Nc1ccc2c(c1)CC(=O)N([C@H](C)CO)C[C@@H](C)[C@@H](CN(C)C(=O)NC(C)C)O2	-2	.	4	.	.	-9[16.7 µM]
CCN1CCN(CCCNC(=O)c2ccc3c(c2)NC(=O)/C(=C\c2cccc(C)c2)S3)CC1	44	-11	66*	27	3	3
CN(Cc1ccccc1)S(=O)(=O)c1ccc(NC(=S)NC(=O)C2CCCC2)cc1	-18	6	-6	1	-1	124*
C[C@@H]1CN([C@@H](C)CO)C(=O)Cc2cc(NS(=O)(=O)c3cccs3)ccc2O[C@@H]1CN(C)S(=O)(=O)c1ccccc1	4	.	-2	.	.	50[16.7 µM]
COc1ccc(-c2ccc3c(c2)[C@H]2[C@H](CCN2C(=O)Nc2ccccc2OC)[C@H](CO)N3C)cc1	21	.	4	.	.	20[16.7 µM]
CCN(CC)c1ccc2cc(C#N)c(=O)oc2c1	-28	4	.	0	25*	-1
CN1CCN(C2=C(Cl)C(=O)c3ccccc3C2=O)CC1	26	-17	.	.	36*	.
CN(C)CCCn1cnc2c(c1=N)C(c1ccccc1)c1ccc3ccccc3c1O2 (configuration not stated)	76*	15	33	17	4	-32
CCOc1cc(C(=O)Nc2ccc(N3CCOCC3)cc2)cc(Br)c1OC	-6	32*	-4	-10	-1	14
COc1ccc(NC(C)=O)cc1S(=O)(=O)Nc1ccc(S(=O)(=O)N2CCCCC2)cc1	-18	1	-6	.	20	126*
Cc1ccccc1S(=O)(=O)N1C[C@H](O)COC[C@@H]2O[C@@H](CC(=O)NCCc3ccccc3)CC[C@H]21	58*	.	-16	.	.	1[16.7 µM]
Cc1ccccc1NC(=O)c1cccc(NC(=O)CCC(=O)O)c1	-21	1	.	-13	23*	.
SMILES	RAD52 anneal inh	Glyco luc inh	RAD54 inh	DNA FID counter	CendR NRP1 mod	miR122 inh
Cc1cc(=O)n2c3c(c4c(cc13)c(CN(C)C)cc(=O)n4C)OC2	35	31*	.	.	10	-1
COc1ccc2c3c([nH]c2c1)C(C)N(C(C)=O)CC3 (configuration not stated)	2	5	0	-5	5	9
C/C=C/c1cnc2c(c1)C(=O)N([C@H](C)CO)C[C@@H](C)[C@H](CN(C)C(=O)CN1CCOCC1)O2	-5	.	1	.	.	-3[16.7 µM]
O=S(=O)(c1ccc(NC(=S)NCCC(c2ccccc2)c2ccccc2)cc1)N1CCOCC1	.	-5	.	-6	7	.
C=CCNC(=O)c1cnn(-c2ccccc2)c1-c1ccccc1	3	1	14	-24	26*	-3
CCCC(=O)Nc1ccc2c(c1)OC[C@@H](C)N(C(=O)c1cnccn1)C[C@H](C)[C@@H](OC)CN(C)C2=O	6	.	-2	.	.	.
CC(=O)N1[C@H](C(=O)N2CCCCC2)[C@@H](CO)[C@@H]2Cn3c(ccc(-c4ccccc4)c3=O)[C@@H]21	-19	.	3	.	.	.
Cc1cccc(S(=O)(=O)NC(=O)C2(C)CCN2C(=O)CCc2ccccc2)c1 (configuration not stated)	-7	3	-2	.	27*	0
C[C@@H]1CN([C@@H](C)CO)C(=O)Cc2cc(NC(=O)CCCN(C)C)ccc2O[C@H]1CN(C)Cc1ccc(C(=O)Nc2ccccc2N)cc1	83*	.	.	.	.	.
Cc1cccc(NC(=S)NCc2ccc(F)cc2)c1	-5	-2	3	-6	-12	17
CC(=O)OC[C@@H]1CN(Cc2cccc(C(F)(F)F)c2)C[C@H](n2cnc3c(NCc4ccco4)ncnc32)O1	-29	0	-6	.	40*	-6
Cc1ccc(C)c(NC(=O)C(=O)NCCCN2CCOCC2)c1	-21	0	.	-3	33*	.
Cc1ccc(NC(=O)c2ccccc2[N+](=O)[O-])nc1	-13	5	3	1	30*	10
